The record followed here is PubChem BioAssay (EPA / NIEHS).

The structures appear in SMILES notation. Calls of active or inactive are those of the source. Rule for the calls: active = hit-call score of the fitted dose curve at least 0.9, where 1 is the maximum; inactive = score below 0.9.

This experiment in a line: ATG_M_19_CIS: Attagene CIS-FACTORIAL HepG2 Assay for M19 Transcription Factor (Internal Marker) (AID 2282939). As to conditions: HepG2 Attagene CIS-FACTORIAL M19 internal marker reporter; actives raise or lower the signal. The method, then:
ATG_CIS is a cell-based, multiplexed-readout assay that uses HepG2, a human liver cell line, with measurements taken at 24 hours after chemical dosing in a 24-well plate.ATG_M_19_CIS is one of 52 assay component(s) measured or calculated from the ATG_CIS assay. It is designed to make measurements of mRNA induction, a form of inducible reporter, as detected with fluorescence intensity signals by Reverse transcription polymerase chain reaction (RT-PCR) and Capillary electrophoresis technology.Data from the assay component ATG_M_19_CIS was analyzed into 1 assay endpoint. This assay endpoint, ATG_M_19_CIS, was analyzed with bidirectional fitting relative to DMSO as the negative control and baseline of activity. Using a type of inducible reporter, measures of mRNA for gain or loss-of-signal activity can be used to understand the background control at the transcription factor-level as they relate to the gene . Furthermore, this assay endpoint can be referred to as a secondary readout, because this assay has produced multiple assay endpoints where this one serves a background control function. To generalize the intended target to other relatable targets, this assay endpoint is annotated to the background measurement intended target family, where the subfamily is internal marker.
Human liver HepG2 cells are transiently transfected with multiple reporter transcription units (MRTUs) in 6-well plates using FuGene 6 reagent (Roche; 3 ml FuGene/1 mg DNA). The MRTU constructs are regulated by a cis-regulating element (promoter). […] A major difference between the CIS and TRANS system is that in CIS activities of endogenous TFs are measured, whereas the TRANS assay evaluates changes in activities of exogenous, chimeric NR-Gal4 proteins. […] At the end of 24 hour incubation, total RNA was isolated using TriZol reagent (Invitrogen). The isolated RNA is then reverse-transcribed using oligo(dT) primer and Mo-MLV reverse transcriptase (Invitrogen) with DNAse I (Ambion) treatment for 30 min. The one-tenth of the produced cDNA was amplified by PCR using Taq DNA polymerase (Invitrogen) and two reporter sequence-specific primers. The PCR products were fluorescently labeled by primer extension with 6-arboxyfluorescein (6-FAM) 5'-labeled reporter sequence-specific primer (2 min at 95 C, 20 s at 68 C and 10 min at 72 C) and these products were digested with 5U of HpaI (New England Biolabs) for 2h at 37 C. The fragments were purified using Qiaquick PCR columns (Qiagen), analyzed on an ABI 3130xL genetic analyzer (Applied Biosystems) with peak positions identified by using a set of X-rhodamine (ROX)-labeled MapMarker1000 molecular weight standards (BioVentures). The raw capillary electrophoresis data was processed using Attagraph software (Attagene).
Regarding `Cc1ccc(OP(=O)(Oc2ccc(C)cc2)Oc2ccc(C)cc2)cc1` (tested in a mixture with another compound), the outcome was inactive.

In the case of `CC(C)CCCCCCCOC(=O)c1ccccc1C(=O)OCCCCCCCC(C)C`, the compound was classed as inactive.

Take `O=S(=O)(O)O`: the result was inactive.

As for `CC(C)(C)C(=O)CCl`, the outcome was inactive.

For the compound `NNc1ccccc1`, the compound was classed as inactive.

`[Cl][Sb]([Cl])[Cl]`: the compound was called inactive.

As for `CCOC(=O)N(C)N=O`, the call was inactive.

For the compound `CC(C)[C@@H](C(=O)O[C@@H](C#N)c1cccc(Oc2ccccc2)c1)c1ccc(Cl)cc1`, the result was inactive.

As for `O=P1(NCCCl)OCCCN1CCCl` (stereo not given), the call was inactive.

For the compound `CCCCOP(=O)(O)OCCCC`, the outcome was inactive.

In the case of `CCCCOC(=O)CCC(=O)OCCCC`, the outcome was inactive.

As for `C=CC(=O)OCCCCOC(=O)C=C`, the outcome was inactive.

`CC(C)c1ccc(O)cc1`: the call was inactive.

On to `CCCCCCCCCCCC#N`, for which the compound was called inactive.

Regarding `O=c1[nH]c(Cl)c(Cl)cc1Cl`, the call was inactive.

Regarding `C=CC(=O)OC`, the outcome was inactive.

As for `O=C1Nc2ccc(Cl)cc2C(c2ccccc2)=NC1O` (stereo not given), the compound was classed as inactive.

For `CCCCNP(N)(N)=S`, the call was inactive.

`O=C=Nc1ccccc1`: the result was inactive.

Consider `CC(C)(C)C(O)C(Oc1ccc(-c2ccccc2)cc1)n1cncn1` (stereo not given), for which the call was inactive.

`CCOP(=O)(OCC)OCC`: the compound was classed as inactive.

Consider `CC(C)COP(=O)(OCC(C)C)OCC(C)C`, for which the compound was classed as inactive.

With `C[N+](=O)[O-]`, the outcome was inactive.

Take `S=c1[nH]c2ccccc2[nH]1`: the compound was classed as inactive.

Take `BrCBr`: the compound was classed as inactive.

On to `N#CCNCC#N`, for which the result was inactive.

On to `CC(C)C(=O)Cl`, for which the result was inactive.

On to `CCN(CC)C(=S)S`, for which the result was inactive.

In the case of `O=C(O)C(Br)Br`, the compound was classed as inactive.

On to `CC[N+](=O)[O-]`, for which the outcome was inactive.

With `[N-]=[N+]=CC(=O)OC[C@H](N)C(=O)O`, the compound was called inactive.

Regarding `CCCC=NO`, the result was inactive.

On to `CN1C[C@H](C(=O)N[C@]2(C)O[C@@]3(O)[C@@H]4CCCN4C(=O)[C@H](Cc4ccccc4)N3C2=O)C=C2c3cccc4[nH]cc(c34)C[C@H]21`, for which the compound was classed as inactive.

For the compound `ClCCCCCCCl`, the result was inactive.

As to `O=C1C=CC(=O)C=C1`, the call was inactive.

With `CCc1cccc(C)c1N(C(=O)CCl)[C@@H](C)COC`, the call was inactive.

As to `Oc1ccc(C2(c3ccc(O)cc3)c3ccccc3-c3ccccc32)cc1`, the call was inactive.

`CCOC(=O)C1OC1(C)c1ccccc1` (stereo not given): the call was inactive.

As to `c1ccc(Nc2ccc3ccccc3c2)cc1`, the result was inactive.

For the compound `CC1CCC(=O)O1` (stereo not given), the outcome was inactive.
